# Source: PubChem BioAssay (Tox21)
# Several values for one entry are separate records, joined by “and”; a condition that tells them apart may be missing. Equal entries are not always repeated. Results filed as inconclusive are left out. Activity calls are given as the source filed them. The call rests on the fitted dose curve; in most records, active means well fitted inhibition curve with a large enough effect in the repeat runs; inconclusive means weak or mixed curves, or effect the other way; inactive means no such curve, though single readings can be large or run the other way.
# Experiment: qHTS assay to identify small molecule antagonists of the retinoic acid receptor (RAR) signaling pathway (AID 1159552; further: nearly all actives have a fitted effect of over 50% in size)
# Details: C3RL4 RARE luciferase reporter, retinol-stimulated, 6 h; series mostly up to 92.4 µM; activity, negative = inhibition: at the top concentration
# Procedure, shortened: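 Cells of the C3RL4 line were seeded, incubated overnight, then dosed with compounds in DMSO followed immediately by retinol (1 uM final). Six hours later luciferase detection reagent went in; signal was measured after 30 min at RT.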
# On the % scale 0 is the no-effect control and ±100 the full control effect; potency means the concentration at half of the fitted maximal effect.
Structure (SMILES),"activity, negative = inhibition",Potency
COc1ccc(C#N)cc1,-14.7% (inactive),
C/C=C/CO,-0.748% (inactive),
CCCCCCCCCC(=O)N(C)C,28.9% (inactive),
Cn1cccc1,-1.52% (inactive),
CCC1CCCCC1,1.04% (inactive),
CCc1c(Br)c(Br)c(Br)c(Br)c1Br,-17% (inactive),
O=C1NCN(c2ccccc2)C12CCN(CCCC(c1ccc(F)cc1)c1ccc(F)cc1)CC2,,29.8 µM (active)
N#CSCSc1nc2ccccc2s1,,17.2 µM (active)
O=Nc1ccc(NO)cc1,1.96% (inactive),
Cc1ccc(O)cn1,-18.3% (inactive),
CCOC(=O)COc1ccc(C)cc1,48.7% (inactive),
CC(C)c1cccc(C(C)C)c1N1C(=O)c2ccc(O)cc2C1=O,,24.3 µM (active)
Clc1cccnc1,-5.38% (inactive),
CN(C)c1ccc(N=NS(=O)(=O)O)cc1,25.1% (inactive),
CSc1ccc2c(c1)N(CCC1CCCCN1C)c1ccccc1S2 (stereo not given),,24.2 µM (active) and 29.8 µM (active)
CCCCCCCCCCCCCc1ccccc1,-7.75% [at 42.5 µM] (inactive),
CC=O,,25.5 µM (active)
O=S(=O)(O)c1cc(S(=O)(=O)O)c2ccc3c(S(=O)(=O)O)cc(S(=O)(=O)O)c4ccc1c2c43,14.4% [at 19 µM] (inactive),

Structure (SMILES),"activity, negative = inhibition",Potency
CCCC(O)C(O)CO (stereo not given),-3.33% (inactive),
CC1=CP(=O)(c2ccccc2)CC1 (stereo not given),-18.7% (inactive),
Clc1ccc(C(c2ccccc2Cl)C(Cl)Cl)cc1 (stereo not given),,54.5 µM (active)
c1ccc2c(c1)CCC2,26.7% (inactive),
O=C1c2c(O)ccc([N+](=O)[O-])c2C(=O)c2c([N+](=O)[O-])ccc(O)c21,,27.1 µM (active)
O=C1C=CC(=O)N1c1ccccc1,,6.11 µM (active)
CN1CCN(C2Cc3ccccc3Sc3ccc(Cl)cc32)CC1 (stereo not given),,29.8 µM (active)
CC(=O)OC1CCCCC1,6.22% (inactive),
C[C@]12CC[C@H]3C(=CCc4cc(O)ccc43)[C@@H]1CCC2=O,-4.12% (inactive),
C=CC/C=C/C/C=C/C/C=C/C,7.2% (inactive),
CC1(C)C(=O)N(CO)C(=O)N1CO,-3.3% (inactive),
CCc1cccc(CC)c1NC(=O)C(=O)O,7.84% (inactive),
O=C1OC(=O)c2ccc3c4c(ccc1c24)C(=O)OC3=O,-17.5% (inactive),
CCOCN(C(=O)CS(=O)(=O)O)c1c(C)cccc1CC,9.77% (inactive),
CC(=O)O[C@@H]1C[C@@H]2CC[C@@]1(C)C2(C)C,-2.71% (inactive),
CCOCOCC,1.55% (inactive),
C=CC(=O)OCCN(CC)CC,12.7% (inactive),
